Measurements from ChEMBL document CHEMBL2218924, “A broad activity screen in support of a chemogenomic map for kinase signalling research and drug discovery” (Biochem J, 2013).

What follows are molecules tested against Tyrosine-protein kinase HCK (Homo sapiens) (UniProt P08631). Details: at 10 µM.
Sequence of Tyrosine-protein kinase HCK (Homo sapiens) (P08631 2-526 limits assumed): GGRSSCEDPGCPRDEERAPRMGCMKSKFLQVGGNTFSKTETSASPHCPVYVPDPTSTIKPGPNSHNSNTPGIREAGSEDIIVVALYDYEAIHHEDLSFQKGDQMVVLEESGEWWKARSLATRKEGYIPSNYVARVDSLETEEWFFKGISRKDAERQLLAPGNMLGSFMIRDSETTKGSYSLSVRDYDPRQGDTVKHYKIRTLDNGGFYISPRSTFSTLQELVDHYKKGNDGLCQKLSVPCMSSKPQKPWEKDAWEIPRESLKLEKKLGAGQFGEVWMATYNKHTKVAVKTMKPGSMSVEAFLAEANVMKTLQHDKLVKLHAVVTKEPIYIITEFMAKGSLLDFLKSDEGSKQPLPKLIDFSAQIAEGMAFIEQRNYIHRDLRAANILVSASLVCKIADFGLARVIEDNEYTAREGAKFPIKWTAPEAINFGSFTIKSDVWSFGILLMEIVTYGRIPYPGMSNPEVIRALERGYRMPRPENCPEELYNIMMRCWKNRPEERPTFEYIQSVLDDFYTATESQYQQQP

Row | SMILES | residual activity
1 | O=C1NC(=O)C(c2cn(CCCn3ccnc3)c3ccccc23)=C1Nc1ccccc1 | 65%
2 | O=C(Nc1ccc(Cl)cc1)c1ccccc1NCc1ccncc1 | 38%
3 | O=C1NC(=O)C(c2c[nH]c3ccccc23)=C1c1c[nH]c2ccccc12 | 38%
4 | CCCCc1c(-c2ccc(O)cc2)[nH]c2nccnc12 | 23%
5 | O=C1Nc2ccccc2/C1=C\c1c(Cl)[nH]c2ccccc12 | 27%

The molecules below were run against Tyrosine-protein kinase HCK (Homo sapiens) (UniProt P08631). Details: at 1 µM.

Row | SMILES | residual activity
6 | COc1ccc(CNC(=O)Nc2ncc([N+](=O)[O-])s2)cc1 | 52%
7 | Cn1sc(=O)n(Cc2ccccc2)c1=O | 89%
8 | Nc1nc(Nc2ccc(S(N)(=O)=O)cc2)nn1C(=O)c1c(F)cccc1F | 75%
9 | N#C/C(=C\c1ccc(O)c(O)c1)C(=O)NCc1ccccc1 | 102%
10 | COc1cc2c(cc1OC)-c1n[nH]c(Nc3cccc(F)c3)c1C2 | 19%
11 | CCOC(=O)c1c(C)[nH]c(/C=C2\C(=O)Nc3ccccc32)c1C | 93%
12 | CSc1nc(-c2ccc(F)cc2)c(-c2ccnc(NC(C)c3ccccc3)c2)[nH]1 (stereo unspecified) | 102%
13 | NCCNc1ncc(C(N)=O)c(Nc2cccc(C(F)(F)F)c2)n1 | 64%
14 | O=C1Cc2c([nH]c3ccc([N+](=O)[O-])cc23)-c2ccccc2N1 | 81%
15 | COc1cc2ncnc(Nc3cccc(Cl)c3)c2cc1OC | 40%
16 | Cc1cc(C)c(/C=C2\C(=O)Nc3ccccc32)[nH]1 | 63%
17 | COc1cc2nccc(Oc3ccc(NC(=O)Nc4cc(C)on4)c(Cl)c3)c2cc1OC | 5%
18 | CCCCc1c(-c2ccc(O)cc2)[nH]c2nccnc12 | 63%

Target: Tyrosine-protein kinase HCK (Homo sapiens) (UniProt P08631)
Details: at 10 µM
Remark: another data set of the same source

Row | SMILES | residual activity
19 | COc1ccc(CNC(=O)Nc2ncc([N+](=O)[O-])s2)cc1 | 54%
20 | Cn1sc(=O)n(Cc2ccccc2)c1=O | 90%
21 | Nc1nc(Nc2ccc(S(N)(=O)=O)cc2)nn1C(=O)c1c(F)cccc1F | 21%
22 | N#C/C(=C\c1ccc(O)c(O)c1)C(=O)NCc1ccccc1 | 80%
23 | Nc1n[nH]c2nc3ccccc3nc12 | 88%
24 | COc1cc2c(cc1OC)-c1n[nH]c(Nc3cccc(F)c3)c1C2 | 2%
25 | CCOC(=O)c1c(C)[nH]c(/C=C2\C(=O)Nc3ccccc32)c1C | 97%
26 | CSc1nc(-c2ccc(F)cc2)c(-c2ccnc(NC(C)c3ccccc3)c2)[nH]1 (stereo unspecified) | 86%
27 | NCCNc1ncc(C(N)=O)c(Nc2cccc(C(F)(F)F)c2)n1 | 14%
28 | Nc1nccc(-c2c(-c3ccc(F)cc3)ncn2C2CCNCC2)n1 | 43%
29 | O=C1Cc2c([nH]c3ccc([N+](=O)[O-])cc23)-c2ccccc2N1 | 81%
30 | O=c1c(-c2ccc(F)cc2)c(-c2ccncc2)[nH]n1-c1ccc(Cl)cc1 | 81%
31 | COc1cc2ncnc(Nc3cccc(Cl)c3)c2cc1OC | 4%
32 | Cc1cc(C)c(/C=C2\C(=O)Nc3ccccc32)[nH]1 | 40%
33 | COc1cc2nccc(Oc3ccc(NC(=O)Nc4cc(C)on4)c(Cl)c3)c2cc1OC | 6%
34 | O=C(c1ccccc1)c1ccc(N2CCOCC2)cc1O | 93%
35 | CCCCc1c(-c2ccc(O)cc2)[nH]c2nccnc12 | 64%
36 | O=C1Nc2ccccc2/C1=C\c1c(Cl)[nH]c2ccccc12 | 87%

These molecules were tested against Insulin-like growth factor 1 receptor (Homo sapiens) (UniProt P08069). Details: at 1 µM.
Sequence of Insulin-like growth factor 1 receptor (Homo sapiens) (P08069 31-736 limits assumed): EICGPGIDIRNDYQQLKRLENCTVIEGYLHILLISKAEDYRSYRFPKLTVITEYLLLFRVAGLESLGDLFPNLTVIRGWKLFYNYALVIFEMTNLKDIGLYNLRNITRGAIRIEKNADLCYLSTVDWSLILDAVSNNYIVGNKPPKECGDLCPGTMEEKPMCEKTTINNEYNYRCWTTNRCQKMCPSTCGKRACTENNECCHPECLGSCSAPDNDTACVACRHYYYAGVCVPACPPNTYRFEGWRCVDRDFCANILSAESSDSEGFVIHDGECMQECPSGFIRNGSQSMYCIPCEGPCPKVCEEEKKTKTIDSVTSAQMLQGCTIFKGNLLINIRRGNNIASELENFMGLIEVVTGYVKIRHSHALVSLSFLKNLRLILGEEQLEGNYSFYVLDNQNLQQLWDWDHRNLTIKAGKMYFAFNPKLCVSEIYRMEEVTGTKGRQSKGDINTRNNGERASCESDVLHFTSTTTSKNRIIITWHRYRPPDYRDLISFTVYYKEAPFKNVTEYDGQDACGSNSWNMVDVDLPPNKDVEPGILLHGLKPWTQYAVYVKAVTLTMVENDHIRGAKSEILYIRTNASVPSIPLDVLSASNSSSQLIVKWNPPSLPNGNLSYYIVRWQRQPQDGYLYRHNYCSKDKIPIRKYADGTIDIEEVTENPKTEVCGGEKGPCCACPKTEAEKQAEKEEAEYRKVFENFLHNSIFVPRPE
Sequence of Insulin-like growth factor 1 receptor (Homo sapiens) (P08069 741-1367 limits assumed): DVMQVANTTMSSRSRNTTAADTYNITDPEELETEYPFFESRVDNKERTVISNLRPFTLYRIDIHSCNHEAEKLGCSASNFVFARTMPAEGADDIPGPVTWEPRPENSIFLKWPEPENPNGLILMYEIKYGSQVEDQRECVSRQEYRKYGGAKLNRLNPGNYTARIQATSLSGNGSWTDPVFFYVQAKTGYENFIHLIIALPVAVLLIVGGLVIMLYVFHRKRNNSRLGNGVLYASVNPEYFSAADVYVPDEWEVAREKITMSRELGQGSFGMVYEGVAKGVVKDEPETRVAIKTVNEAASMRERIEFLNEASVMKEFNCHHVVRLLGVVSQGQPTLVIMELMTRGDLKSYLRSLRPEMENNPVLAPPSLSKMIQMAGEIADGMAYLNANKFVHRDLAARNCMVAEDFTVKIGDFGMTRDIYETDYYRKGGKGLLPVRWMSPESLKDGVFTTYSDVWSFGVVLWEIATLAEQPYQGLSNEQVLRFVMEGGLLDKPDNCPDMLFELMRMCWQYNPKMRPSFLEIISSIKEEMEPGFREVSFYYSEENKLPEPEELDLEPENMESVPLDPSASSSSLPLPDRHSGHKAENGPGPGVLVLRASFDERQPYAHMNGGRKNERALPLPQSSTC

Row | SMILES | residual activity
37 | O=c1cc(N2CCOCC2)oc2c(-c3ccccc3)cccc12 | 133%
38 | Cn1sc(=O)n(Cc2ccccc2)c1=O | 93%
39 | COc1ccc(COc2ccc(Cc3cnc(N)nc3N)cc2OC)cc1 | 128%
40 | N#C/C(=C\c1ccc(O)c(O)c1)C(=O)NCc1ccccc1 | 144%
41 | Nc1n[nH]c2nc3ccccc3nc12 | 121%
42 | COc1cc2c(cc1OC)-c1n[nH]c(Nc3cccc(F)c3)c1C2 | 105%
43 | CCOC(=O)c1c(C)[nH]c(/C=C2\C(=O)Nc3ccccc32)c1C | 119%
44 | NCCNc1ncc(C(N)=O)c(Nc2cccc(C(F)(F)F)c2)n1 | 127%
45 | COc1cc2ncnc(Nc3cccc(Cl)c3)c2cc1OC | 111%
46 | COc1ccc(-c2cnc3c(-c4ccsc4)cnn3c2)cc1 | 134%
47 | COc1cc2nccc(Oc3ccc(NC(=O)Nc4cc(C)on4)c(Cl)c3)c2cc1OC | 135%
48 | O=C(c1ccccc1)c1ccc(N2CCOCC2)cc1O | 76%
49 | O=C1NC(=O)C(c2cn(CCCn3ccnc3)c3ccccc23)=C1Nc1ccccc1 | 140%
50 | O=C(Nc1ccc(Cl)cc1)c1ccccc1NCc1ccncc1 | 125%
51 | O=C1NC(=O)C(c2c[nH]c3ccccc23)=C1c1c[nH]c2ccccc12 | 128%
52 | CCCCc1c(-c2ccc(O)cc2)[nH]c2nccnc12 | 131%

Each molecule was assayed against Insulin-like growth factor 1 receptor (Homo sapiens) (UniProt P08069). Details: at 10 µM.

Row | SMILES | residual activity
53 | COc1ccc(CNC(=O)Nc2ncc([N+](=O)[O-])s2)cc1 | 123%
54 | CCOc1nc(NC(=O)Cc2cc(OC)ccc2OC)cc(N)c1C#N | 130%
55 | COc1ccc(COc2ccc(Cc3cnc(N)nc3N)cc2OC)cc1 | 133%
56 | Nc1nc(Nc2ccc(S(N)(=O)=O)cc2)nn1C(=O)c1c(F)cccc1F | 105%
57 | N#C/C(=C\c1ccc(O)c(O)c1)C(=O)NCc1ccccc1 | 65%
58 | Nc1n[nH]c2nc3ccccc3nc12 | 132%
59 | O=C1Cc2c([nH]c3ccc(Br)cc23)-c2ccccc2N1 | 141%
60 | COc1cc2c(cc1OC)-c1n[nH]c(Nc3cccc(F)c3)c1C2 | 115%
61 | Nc1nccc(-c2c(-c3ccc(F)cc3)ncn2C2CCNCC2)n1 | 120%
62 | O=C1Cc2c([nH]c3ccc([N+](=O)[O-])cc23)-c2ccccc2N1 | 123%
63 | CN([C@@H](Cc1ccc(OS(=O)(=O)c2cccc3cnccc23)cc1)C(=O)N1CCN(c2ccccc2)CC1)S(=O)(=O)c1cccc2cnccc12 | 182%
64 | O=c1c(-c2ccc(F)cc2)c(-c2ccncc2)[nH]n1-c1ccc(Cl)cc1 | 73%
65 | O=C(c1ccccc1)c1ccc(N2CCOCC2)cc1O | 81%
66 | NC(=O)c1ccc(-c2nc(-c3ccc4c(c3)OCCO4)c(-c3ccccn3)[nH]2)cc1 | 137%
